This is an account of results in ChEMBL document CHEMBL3988442, “University of Dundee, Small-Polar-MMV Screening Library” (2021).

Structures are written as SMILES. In all, about 48,000 compounds went through this assay and about 13,000 (27%) showed an effect of 50% or more. This is one part of the list.

This test concerns Wolbachia pipientis. Description: Anti-Wolbachia Cell-Based Screen. It is filed as functional. Particulars: 5 µM. Further details: scale not given: in the data most compounds retested in dose-response had high values.
In the case of `CC(C)c1ccc(-n2cc(O)c(C(=O)O)n2)cc1`, the “Percent Effect” value is 3.312%. The result for `O=S(=O)(N1CCCCC1)N1CCOC2(CCCC2)C1` reads -3.647%; that for `CCCC(C)CS(=O)(=O)NCCc1csc(N2CCCC2)n1` (stereo not drawn), 5.842%. With `CCn1cc(CN2CCCN(C(=O)c3ccoc3)CC2)cn1`, the “Percent Effect” value is 93.78%.

Regarding `O=C(NCCc1ccncc1)[C@@H]1CC[C@@H]2[C@@H](CCN2Cc2ccco2)O1.O=C(O)C(F)(F)F.O=C(O)C(F)(F)F`, the “Percent Effect” value came out at -6.425%.

For the molecule `O=C(COc1ccccc1)N1CCC[C@]2(C[C@H](OCC3CC3)CO2)C1`, the “Percent Effect” value is reported as 5.425%. The result for `Cc1noc(C)c1C(=O)N1CCCC(c2nccn2Cc2cscn2)C1` (stereo not drawn) reads -18.15%; that for `CC1CCN(c2ncc(C#N)c(N)n2)CC1`, 102.6%. For `O=C(c1nccc2ccccc12)N(Cc1ccco1)CC1CCCO1` (stereo not drawn), the “Percent Effect” value was 5.16%. In the case of `COc1ccnc(NCC2CN(C3CC3)CCO2)n1` (stereo not drawn), the “Percent Effect” value worked out at 0.4171%. On to `COCCN1CCCn2c(nc(CNC(=O)COC)cc2=O)C1.O=C(O)C(F)(F)F`, for which the “Percent Effect” value was determined as 101.5%. For `Cc1ccccc1CS(=O)(=O)CC(=O)N(C)Cc1ccccc1F`, the “Percent Effect” value is on record as -29.58%. Take `O=C(CCN1CCCC1c1cccs1)N1CCc2sccc2C1` (stereo not drawn): the “Percent Effect” value is 2.808%. On to `COCCN(Cc1ccc(F)cc1C#N)CC(F)(F)F`, for which the “Percent Effect” value is reported as -22.68%.

As for `CNS(=O)(=O)c1cccc(C(C)NCc2ccc(F)c(F)c2)c1` (stereo not drawn), the “Percent Effect” value is 18.96%.

For `CN1CCC(Cc2cccc(-c3cc(F)ccc3C(=O)O)n2)CC1`, the “Percent Effect” value is 135.9%. For `Cc1cc(NCCc2c(C)n[nH]c2C)nc(-c2cccnc2)n1`, the “Percent Effect” value is 90.29%. As for `Cc1sc(-c2ccco2)nc1C(=O)N1CCCC1Cn1cccn1` (stereo not drawn), the “Percent Effect” value is listed as 99.48%.

Consider `CCOc1ccc(N(C)Cc2nc(C)c(C)o2)cc1`, for which the “Percent Effect” value is given as 2.822%.

Regarding `N#CC1(NC(=O)CN2CCc3c(ncn3C3CC3)C2)CCCC1`, the “Percent Effect” value is -4.395%. The result for `COC(=O)c1ccc(N2CCC(C(O)c3ccccc3)CC2)nn1` (stereo not drawn) reads -10.77%; that for `O=C1CCCN1Cc1ncn2c1CN(C(=O)C1CC=CC1)CCC2`, 99.96%; that for `COc1cccc(CC2CCCN2CCCC#N)c1` (stereo not drawn), 4.783%.

On to `CCCN1Cc2ccccc2NC(=O)C12CCNC2` (stereo not drawn), for which the “Percent Effect” value is 105.5%. With `CC(C)COCC1CN(Cc2ccco2)Cc2ncn(C)c21` (stereo not drawn), the “Percent Effect” value turned out to be 120.7%. The result for `CCNC(=O)CNC(=O)Nc1cccc(Cl)c1SC(F)F` reads -15.46%; that for `Cc1nn(C)c(C)c1-c1ccc(=O)n(C(C)C(=O)NC(C)(C)C)n1` (stereo not drawn), 122.1%; that for `Cc1c[nH]c(CN(C)C(C(=O)O)c2c(F)cccc2OC(C)C)n1` (stereo not drawn), 2.457%. Take `O=C(c1ccc2[nH]ccc2c1)N1CCn2cnc(COCC3CC3)c2C1`: the “Percent Effect” value was -3.31%.

Turning to `Cc1noc(C(C)Nc2ccc3oc(=O)[nH]c3c2)n1` (stereo not drawn), the “Percent Effect” value was -7.057%.

For `Cc1cnccc1CNCc1ccc(OC23CCCN(CC2)C3)cc1` (stereo not drawn), the “Percent Effect” value is on record as 106.9%. In the case of `CC(C)CCNC(=O)CCc1ccnc2ccccc12` it was -1.133%; in that of `COc1ccccc1-c1ccnc2nc(N3CCCCC3)[nH]c(=O)c12`, 113.6%; in that of `CCOC(=O)N1CCN(C(=O)c2ccc3ccn(C)c3c2)CC1`, 0.8286%. For the molecule `c1cncc(-c2noc(CNc3ncnc4c3CCNCC4)n2)c1`, the “Percent Effect” value is on record as 1.079%. The result for `O=C1CCCN1CCN1CC[C@@]2(O)CCN(c3ncccn3)C[C@H]2C1` reads -11.72%. The result for `C=C(C)CN1CCC(c2n[nH]c(C3CC3)n2)CC1` reads -34.27%. Take `CN(C)c1ccc(C(=O)N(Cc2ccncc2)CC2CCCO2)nn1` (stereo not drawn): the “Percent Effect” value is -20.14%.

With `Cn1cc(C(=O)N2CCCC(Cc3nccs3)C2)cn1` (stereo not drawn), the “Percent Effect” value is -5.021%.

With `Cc1ccccc1C(N)c1ccncc1.Cl` (stereo not drawn), the “Percent Effect” value was found to be 102.8%. Consider `Cc1noc([C@@H]2CCCN2C(=O)C2CCN(CC(N)=O)CC2)n1`, for which the “Percent Effect” value is given as 1.357%.

Turning to `CCC(=O)N1CCC2(CC1)CN(C(C)=O)c1ccc(C)cc12`, the “Percent Effect” value worked out at 1.312%.

Consider `CC(C)(C)c1coc([C@@H]2COCCN2Cc2csnn2)n1`, for which the “Percent Effect” value is -9.121%.

As to `c1ccc(CCCN2CC[C@H](c3nnc(-c4ccccc4)o3)C2)cc1`, the “Percent Effect” value is given as -1.621%. `CC(C)Cn1cc(NC(=O)NCC2CCN(c3ccccc3)C2)cn1` (stereo not drawn): the “Percent Effect” value is on record as -4.161%. In the case of `CCN(CC(C)C#N)C(=O)CSc1ccc(C(F)(F)F)cn1` (stereo not drawn), the “Percent Effect” value is listed as -16%. For `Cc1ncsc1C(=O)N1CCCCC1c1cc2nc(C)c(C)c(O)n2n1` (stereo not drawn), the “Percent Effect” value was determined as 146.5%.

Turning to `Cc1ccc(C(=O)N2Cc3c(CN4CCCCC4)nn(C)c3C2)cc1C.O=C(O)C(F)(F)F`, the “Percent Effect” value was determined as -1.924%.

For the molecule `CCN(C(c1cccnc1)c1ccc2c(c1)CCO2)S(C)(=O)=O` (stereo not drawn), the “Percent Effect” value was 5.843%. In the case of `O=C(NC1CC1)C1CCc2nnc(-c3cccc(C(F)(F)F)c3)n21` (stereo not drawn) it was 107.7%; in that of `Cc1cccc(CN2CCc3cc(C(=O)O)c(N(C)C)nc3CC2)n1.O=C(O)C(F)(F)F.O=C(O)C(F)(F)F`, 105.7%. In the case of `CCN(CC)Cc1cc(=O)n2c(n1)CN(C(=O)c1ccnnc1)CCC2.O=C(O)C(F)(F)F` it was 96.84%; in that of `CC(C)Cc1noc(CN2CCCN(C(=O)c3ccccc3Cl)CC2)n1`, -15.62%. Regarding `COc1cccc2c1N(CC(=O)Nc1ccc(Cl)cn1)CCC2`, the “Percent Effect” value was 8.099%. The result for `COc1ccccc1C1(CNc2cc(C(=O)N(C)C)ccn2)CC1` reads -1.454%; that for `CNc1nc(C(=O)N2CCn3nc(C(=O)OC)cc3C2)cs1`, 99.12%. Regarding `Cn1cccc1C(=O)N[C@@H]1CN(CC2CC2)[C@@H]2COC[C@@H]21.O=C(O)C(F)(F)F`, the “Percent Effect” value was found to be -18.52%. As for `Cc1csc(C(C)(C)NCC(=O)N2CCCC(C(N)=O)C2)n1` (stereo not drawn), the “Percent Effect” value is -19.83%.

`CCCC(C#N)NC(=O)c1sccc1CC` (stereo not drawn): the “Percent Effect” value is given as 99.07%.

On to `CNS(=O)(=O)c1cccc(C(C)NCc2cccc(C)c2C)c1` (stereo not drawn), for which the “Percent Effect” value is given as 8.764%. With `Cc1ccc(CN2CC[C@H]3CO[C@H](CN(C)C)[C@H]3C2)o1`, the “Percent Effect” value is given as -4.083%. The result for `CN(CC(=O)NC(C)(C#N)C1CC1)Cc1nnc(C2CC2)n1C` (stereo not drawn) reads -18.04%. In the case of `Cc1nnc2n1CCN(Cc1c(Cl)ccc3cccnc13)C2` it was -10.28%.
